Growth data for 37 compounds are collected here from PubChem BioAssay (NCI).

Compounds without any hit were thinned out: in the full panel of roughly 83,000, 20% have a hit.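 A percent growth of 40 corresponds to 60% growth inhibition; 0 means no net growth; -100 means all cells died. Active threshold: below 10.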 A number with no mark means an inactive call. Active and inactive are the calls of the source.

For the first assay, the system named is NCI-H23 lung. The assay is described as follows: NCI-60 one-dose screen, 48 h (100 = growth as untreated, 0 = no growth, -100 = all killed). The note with it: 10 µM unless noted.
As for `COc1cc2c(cc1OCCCCCn1c(-c3ccc(OCc4ccccc4)cc3)nc3cc(N4CCOCC4)ccc31)N=C[C@@H]1CCCN1C2=O`, the growth is 15.5%.

For `CSc1nnc(C2=CC(=O)c3ccccc3C2=O)n1-c1ccccc1`, the growth was 83.9%.

For the compound `COc1cccc2c1O/C(=C\c1c([N+](=O)[O-])ncn1C)C2=O`, the growth was 99.8%.

Consider `CCC1=C(c2ccc(OC)cc2)C(C)(C)Oc2c1ccc(O)c2CN1CCCC1`, for which the growth is 13.1%.

With `CCCCn1c(Cc2ccc(Cl)cc2)nc2cc(OC)c(OC)cc2c1=O`, the growth was 74.6%.

For `ClC1C2CC(c3ccccc32)C1Cl` (centres undefined), the growth is 106%.

For the compound `CC(c1ccccn1)C(C)(O)C(C)c1ccccn1` (centres undefined), the growth is 104%.

As for `O=C(Nc1ccccc1Cl)c1cnc2ccc(C3CCNCC3)cn12`, the growth was 95%.

As for `O=C(OCCBr)c1ccc(Cl)c([N+](=O)[O-])c1`, the growth was 104%.

`CO[C@H]1/C=C/O[C@@]2(C)Oc3c(C)c(O)c4c(O)c(c(/C=N/N5CCN(C)CC5)c(O)c4c3C2=O)NC(=O)/C(C)=C\C=C\C(C)[C@H](O)[C@@H](C)[C@@H](O)[C@@H](C)[C@@H](OC(C)=O)[C@@H]1C` (some centres undefined): the growth is 96.3%.

Consider `CC(=O)c1nc2ccccc2n1CCn1cc(CC(N)C(=O)O)c2ccccc21` (centres undefined), for which the growth is 90.3%.

In the case of `CCCCCCOc1ccc(/C=N/NC(N)=S)cc1`, the growth is 54.3%.

Take `Cc1ccccc1NC(=O)c1cc2ccccc2cc1O`: the growth was 10.9%.

Regarding `CC[C@]1(O)CC2CN(CCc3c([nH]c4ccccc34)[C@@](C(=O)OC)(c3cc4c(cc3OC)N(C)[C@H]3[C@@](O)(C(=O)OC)[C@H](OC(C)=O)[C@]5(CC)C=CCN6CC[C@]43[C@@H]65)C2)C1` (some centres undefined), the growth is 16.1%.

For the compound `CN(C)c1ccc(/C=C(\C#N)c2nc3ccccc3c(=O)[nH]2)cc1`, the growth is 70.2%.

For `CC(=O)c1cc(C(=O)c2ccc3c(c2)Sc2ccccc2N3)c2c(C)cc(C)cn12`, the growth is 26.7%.

For the compound `CCn1c2ccccc2c2ccc(C(C)=O)cc21`, the growth is 101%.

For the compound `Clc1ncn[nH]1`, the growth was 106%.

As for `Cc1cc(N2CCOCC2)nc(N2CCOCC2)n1`, the growth is 94.6%.

Regarding `Oc1ccc(Cc2ccc(O)c(C3CC(c4ccc(Cl)cc4)=NN3)c2)cc1C1CC(c2ccc(Cl)cc2)=NN1` (centres undefined), the growth is 17.4%.

As to `c1cncc(CNc2ccccc2-c2nnc(Nc3ccc4c(c3)OCO4)o2)c1`, the growth was 18%.

For `COc1cc2c(C#N)n3c(c2cc1OC)C(=O)C(c1ccccc1)Oc1ccccc1-3` (centres undefined), the growth is 20.5%.

The next assay relates to NCI-H226 lung. Described as above. The note with it: 10 µM unless noted.
Turning to `COc1ccc(-c2cn(-c3ccccc3)c(-c3ccccc3)n2)cc1OC`, the growth is 62.4%.

Take `O=c1ccn(C2OC(CO)C(O)C2F)c(=O)[nH]1` (centres undefined): the growth was 101%.

Consider `c1ccc(N2CCN(c3nncc4ccccc34)CC2)nc1`, for which the growth was 98.1%.

For the compound `CCOc1ccccc1C(=O)OCC(=O)Nc1cccc(S(=O)(=O)N(C)C)c1`, the growth was 100%.

Turning to `O=[N+]([O-])c1ccc(N/N=C\c2ccccc2[N+](=O)[O-])nc1`, the growth is 106%.

Take `O[C@@H]1Cc2ccc3ccccc3c2N[C@H](c2ccoc2)C1`: the growth is 93.5%.

On to `CCOC(=O)/C=C(/C)Sc1cc(O)c2ccccc2c1O`, for which the growth was 89.4%.

Regarding `CCc1ccc(CCN2C(=O)c3ccccc3C2=O)nc1`, the growth was 100%.

Turning to `O=C1C(=O)c2ccc(Br)cc2-c2cc(Br)ccc21`, the growth was 88.6%.

Turning to `COc1cc(/C=C/C(=O)N2CCN(C(=O)/C=C/c3ccccc3)CC2)cc(OC)c1OC`, the growth is 102%.

For `Cc1nn(-c2ccc(Cl)cc2)c2nc3c(nc12)C(=O)c1ccccc1-3`, the growth is 32.5%.

As to `COc1cc(C2NC(c3ccc(Cl)cc3)C(C)/C(=N/NC(N)=S)C2C)cc(OC)c1OC` (centres undefined), the growth was 85.9%.

`COC(=O)c1ccc2c(c1)nc(-c1ccc(O)c(OC)c1)n2-c1cc(C(C)(C)C)[nH]n1`: the growth is 106%.

Turning to `COC(=O)[C@]1(C(C)C)N[C@H](c2cn(-c3ccccc3)nc2-c2ccccc2)[C@@H]2C(=O)N(c3ccc(Cl)cc3)C(=O)[C@@H]21`, the growth is 105%.

Take `C[n+]1c2ccccc2c(NC2CCNCC2)c2[nH]c3ccccc3c21`: the growth is 6.63% (active).

For `COc1cc2c(cc1OCCCCCn1c(-c3ccc(OCc4ccccc4)cc3)nc3cc(N4CCOCC4)ccc31)N=C[C@@H]1CCCN1C2=O`, the growth is -41.1% (active).

Consider `CSc1nnc(C2=CC(=O)c3ccccc3C2=O)n1-c1ccccc1`, for which the growth was 85.5%.

For the compound `COc1cccc2c1O/C(=C\c1c([N+](=O)[O-])ncn1C)C2=O`, the growth was 96.9%.

With `CCC1=C(c2ccc(OC)cc2)C(C)(C)Oc2c1ccc(O)c2CN1CCCC1`, the growth was 29%.

As to `CCCCn1c(Cc2ccc(Cl)cc2)nc2cc(OC)c(OC)cc2c1=O`, the growth is 66.4%.

As to `ClC1C2CC(c3ccccc32)C1Cl` (centres undefined), the growth is 109%.

Consider `CC(c1ccccn1)C(C)(O)C(C)c1ccccn1` (centres undefined), for which the growth is 103%.

On to `O=C(Nc1ccccc1Cl)c1cnc2ccc(C3CCNCC3)cn12`, for which the growth is 65%.

As to `O=C(OCCBr)c1ccc(Cl)c([N+](=O)[O-])c1`, the growth was 126%.

For the compound `CO[C@H]1/C=C/O[C@@]2(C)Oc3c(C)c(O)c4c(O)c(c(/C=N/N5CCN(C)CC5)c(O)c4c3C2=O)NC(=O)/C(C)=C\C=C\C(C)[C@H](O)[C@@H](C)[C@@H](O)[C@@H](C)[C@@H](OC(C)=O)[C@@H]1C` (some centres undefined), the growth is 84.5%.

For `CC(=O)c1nc2ccccc2n1CCn1cc(CC(N)C(=O)O)c2ccccc21` (centres undefined), the growth was 102%.

Turning to `CCCCCCOc1ccc(/C=N/NC(N)=S)cc1`, the growth was 66%.

As to `Cc1ccccc1NC(=O)c1cc2ccccc2cc1O`, the growth was 77.1%.

For `CC[C@]1(O)CC2CN(CCc3c([nH]c4ccccc34)[C@@](C(=O)OC)(c3cc4c(cc3OC)N(C)[C@H]3[C@@](O)(C(=O)OC)[C@H](OC(C)=O)[C@]5(CC)C=CCN6CC[C@]43[C@@H]65)C2)C1` (some centres undefined), the growth was 48.9%.

For the compound `CN(C)c1ccc(/C=C(\C#N)c2nc3ccccc3c(=O)[nH]2)cc1`, the growth is 74.1%.

Regarding `CC(=O)c1cc(C(=O)c2ccc3c(c2)Sc2ccccc2N3)c2c(C)cc(C)cn12`, the growth was 30%.

With `CCn1c2ccccc2c2ccc(C(C)=O)cc21`, the growth was 91.8%.

For the compound `Clc1ncn[nH]1`, the growth is 102%.

As for `Cc1cc(N2CCOCC2)nc(N2CCOCC2)n1`, the growth was 110%.

`Oc1ccc(Cc2ccc(O)c(C3CC(c4ccc(Cl)cc4)=NN3)c2)cc1C1CC(c2ccc(Cl)cc2)=NN1` (centres undefined): the growth is 53.6%.

`c1cncc(CNc2ccccc2-c2nnc(Nc3ccc4c(c3)OCO4)o2)c1`: the growth was -14% (active).

On to `COc1cc2c(C#N)n3c(c2cc1OC)C(=O)C(c1ccccc1)Oc1ccccc1-3` (centres undefined), for which the growth was 21.8%.
